In PubChem BioAssay AID1508600 (Functional Genomics Laboratory (NCATS/FGL), 2020) one finds z-score data, which are given here for 69 sequences.

Screen size: about 53,000 sequences; about 3,700 (7%) were called active. The sample as a whole holds a higher share of actives than the screen did. Unmarked numbers belong to inactive results.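 The calls were made as follows: active = gene knockdowns whose robust z-score for IL-1 alpha signal is at least 2 or at most -2, so actives lie on both sides; inactive = the rest.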

The test can be described thus: Components of the Cytosolic LPS Sensing Pathway: Gene Identification via Genome-wide siRNA Screen.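 Also: robust z of the log signal after scaling to non-targeting control siRNA wells of the plate.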 As to conditions: RAW264.7 macrophages, IL-1a HTRF, actives lie on both sides, screened at 100 nM (by protocol), cells primed 5 h with Pam3CSK4 first. In a few lines:
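RAW264.7; siRNA 100 nM final, RNAiMAX, 48h 37 degrees C; Pam3CSK4 5 h; LipidA + TransIT-TKO 24 h; IL-1a HTRF; CellTiter-Glo viability; robust z vs negative-control median.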
(In general: In TR-FRET formats the signal depends on donor and acceptor labels being close together.)
Turning to GGAGAUCUCAGAGAGUGAGTT against Atn1, the z-score is -2.52 (active).

For CGUGUGUUUUACCCUAAAATT against Zfp947, the z-score was 0.404.

With GGAUAGAGUUAAUGAAAAGTT against Poc5, the z-score was 0.827.

As to GGAAAAAUUCGAGGGACUGTT against Rcan2, the z-score is 1.12.

GGUGAUAACUCCGGGCCAATT against Fam3b: the z-score was 2.32 (active).

For the sequence CGACCUUCAAGGCAAUAUUTT against Anapc2, the z-score is -0.573.

Turning to GCCUAUCAGUAUCAUAGUUTT against Dnajc10, the z-score was 0.905.

As for GGAGUUUUCAGCAACAAAUTT against Fgf5, the z-score is -0.829.

As to GCCAUUUGUCCACAAAAUGTT against Ces2g, the z-score is -2.06 (active).

For GGUGUCAUGAUGGAGCUGATT against Crygc, the z-score is 0.862.

With GCCGUAUCGAUUCUAUUUCTT against Slc6a17, the z-score is 1.09.

GGCAAUUCGAAUUUUGGUUTT against Rtraf: the z-score is 0.891.

Consider GCUAUUCUGUCUACGUGUATT against H2bc18, for which the z-score is -0.356.

As to GGACGUGUACAUUGUCAAGTT against Unc5a, the z-score was 2.07 (active).

Turning to GGAGAGCUGCAUCAAAAAGTT against Prdm16, the z-score was 0.545.

As to GCUGCACAAGUGCAUUUUUTT against Srp14, the z-score was -1.34.

As for GGAACCUACCUCACCUUUGTT against Fscn3, the z-score was -0.749.

For the sequence GGUACAUCUUAGAGGCCAATT against Epo, the z-score was 2.66 (active).

On to CCUGUCAUCACACUCGAGGTT against Coro6, for which the z-score is -0.00248.

For the sequence GGAGAAGUUCCCUAACAUGTT against Ppan, the z-score was -1.

On to GGACUGUGCAGUUAUUGUCTT against Psma6, for which the z-score was -2.17 (active).

On to GCAGGAAGUAAAAUCUCUUTT against Tmem183a, for which the z-score was 0.707.

With GCACCCUAAUGUGAUCGCATT against Cdk19, the z-score was -1.34.

Take GCUCACCUUUCUUGAGAAATT against 4930579C12Rik: the z-score is -0.179.

Turning to GGAUUCACGUAAGAUUGACTT against Prl6a1, the z-score is 0.0592.

In the case of GGAAACUUAAGCAAAUUCUTT against Gprc6a, the z-score was 3.11 (active).

For the sequence CCCAUUUGCUCUGUGGAUCTT against Tha1, the z-score is 0.289.

As to GGAACCGCUGAUGCUUAAGTT against Ctsl, the z-score was -0.726.

As for GGAUAUCAACAGAUACAUCTT against Serpina12, the z-score was -0.493.

As to GGCUACUGUUGCUGCAUUUTT against Lin7c, the z-score was -2.49 (active).

For CCAUACAUAUAGACAAUCCTT against AY358078, the z-score is 0.796.

With GGAAAUGAAUGGAAAUAGUTT against Ino80c, the z-score is -0.192.

Turning to GCUUUUUGUGAAACUGGCCTT against Pstpip2, the z-score is 0.191.

Turning to CCUUGACCUUAAUGUCUUCTT against Fgf23, the z-score was 2.05 (active).

Take GGAGCAUAUACAACUCAGCTT against Dis3l: the z-score is 0.1.

Consider GGGAUUGCAUGGUUAAACUTT against Nfam1, for which the z-score was -0.901.

Regarding GGACAGGAAGAAAAGAAACTT against Vmn2r-ps11, the z-score is -1.19.

On to GCAUACGAUAUCACCAUAUTT against Dsg1a, for which the z-score is 0.173.

With CGUAGAGAUCAGUUCAAUGTT against Clock, the z-score is -1.36.

In the case of GGAACCAGGUAGCAGAUCUTT against Cdk2ap2, the z-score was -2.61 (active).

For the sequence GGAGGACUCUGCUUCCAUATT against Pwwp3b, the z-score was -0.848.

Consider CGGUCUUUAUACACAUAUATT against Wnt7a, for which the z-score was -0.0297.

For “GGGAAGAUUUUUCUGAUCUTT against Kcnk13”, the z-score was -1.52.

As to GGGAUGUGAUAGUUCAUAATT against Stil, the z-score is -0.304.

For GGGUAACUGGUUUGUAUGATT against Gm4814, the z-score was 1.34.

In the case of GCCUCAAUAAAUUGUCAGCTT against Slc25a17, the z-score was -0.0131.

On to GCAAAAGCGGGUCAAAAAATT against Lrrc72, for which the z-score was 2.27 (active).

As for GGAUGUAACAUUUCUUCAATT against Rmi1, the z-score was 0.567.

As for GGCAAUUUGUGGAUUAUUGTT against Olfr1105, the z-score is -0.458.

As for GGAGCUGUUUUUCCACUCCTT against Phlda2, the z-score is -0.337.

On to GCAGUCAUGGGUUCUUAAGTT against Gng3, for which the z-score was 0.109.

As to CAGCAUGAUGAUGGAGACCTT against Sox1, the z-score is 0.708.

Take CCUCACCCUUUCCAAAAAATT against Polr2f: the z-score is -1.03.

Turning to CCUGGUAUCCAAGAGGAAGTT against Myt1, the z-score is 2.52 (active).

GGAAAGUUUUGGCGACUACTT against Fbxw19: the z-score was 0.25.

On to GGGUGCAGUGGAGUCUAUUTT against Smc1a, for which the z-score is -1.31.

Consider GGUCUACGACCGAUGUUCUTT against 9530003J23Rik, for which the z-score is 0.729.

Take GCUGGGUCCACAUGAAUCATT against Sucnr1: the z-score was 2.7 (active).

In the case of GGUCUUACCAACAGAACCCTT against Rad51ap1, the z-score is 1.

Turning to GGCCAGUGUGUGGUCUAAGTT against Cd1d2, the z-score was 1.89.

For GCCUACGUGAAAUCUCACATT against Mycl, the z-score is 0.147.

GGUCUUUGUUAAGAAUCCUTT against Myo1f: the z-score is -0.496.

Take GGUAAACAUUGCUACUUUGTT against Mpdz: the z-score is 0.935.

On to CGGUACAUCAUUGCUGUCATT against Slc17a8, for which the z-score is -2.22 (active).

For GGAAGUUACUGUGAGAUAATT against Mtbp, the z-score is 0.265.

As for GCUCUUAAAACCCACCUGATT against Gzf1, the z-score is -1.97.

As to CCCUGGCUGAGUGCUUUGUTT against Olfr199, the z-score was 0.887.

Consider CCUCAACUGGUUCCCUAACTT against Spatc1, for which the z-score is -1.73.

For the sequence GGUAAGUGGAGGUAUUCUUTT against Egln1, the z-score is 2.28 (active).
